This is a sample that favours compounds with a hit; in the whole collection about 4.9% have one here.
SKKanGAS inh – inhibitors of SKKanGAS S. pyogenes growth in kanamycin (SK-promoter or general growth effect). BacTiter-Glo, 6 h. 1.3% of 300,000 active. inhibition, % at 7.5 µM;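 active means mean replicate score, as percent of positive control median, at least 50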;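 further: strain carries kanamycin resistance gene driven by streptokinase promoter and grows in 40 µg/ml kanamycin; loss of luminescence reflects streptokinase promoter inhibition or plain growth inhibition; 0% = median of DMSO wells and 100% = positive control at its reference dose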
NALP1 inh – blocks the NALP1 inflammasome reconstituted in yeast; S. cerevisiae NALP1/ASC/caspase-1 growth, X-gal OD620, 72 h; inhibition, % at 10 µM; 0.61% of 280,000 active; in the data active means inhibition mostly above about 24%, no sharp cut-off; inactive means mostly below about 32%
NALP3 yeast inh – inhibitors of NALP3 inflammasome in yeast | Yeast reconstituted NLRP3/ASC/caspase-1, beta-gal luminescence, 24 h | inhibition, % at 10 µM | 0.39% of 330,000 active;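 active means inhibition of 50% or more; inactive means inhibition below 50%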;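 further: plate controls were induced DMSO wells for no effect and uninduced yeast grown without galactose for full effect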
tim10-1 inh – growth inhibitors of tim10-1 mutant yeast | inhibition, % at 20 µM | 2.2% of 330,000 active | S. cerevisiae tim10-1 ts strain growth, BacTiter-Glo, 24 h;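 active means inhibition of at least 40%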;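 further: mutant grown at 25 °C; 0% = DMSO wells with yeast and 100% = wells holding no yeast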
TIM10 inh – TIM10 yeast growth inhibition. S. cerevisiae TIM10 strain growth, BacTiter-Glo luminescence, 24 h. inhibition, % at 10 µM. 1.4% of 330,000 active. AID 463195;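 active means inhibition of 40% or more at the single tested concentration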;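 further: wild-type TIM10 isogenic control strain grown at permissive 25 °C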
tim23-1 inh – growth inhibitors of tim23-1 mutant yeast; inhibition, % at 20 µM; S. cerevisiae tim23-1 growth, BacTiter-Glo luminescence, 24 h; AID 463212; 1.3% of 330,000 active;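 active means growth inhibition of the mutant yeast at or above 50%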;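 further: temperature-sensitive mutant grown at 25 °C; plate controls were DMSO-treated mutant yeast for no effect and medium wells lacking yeast for full effect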
tim23-1 confirm – tim23-1 yeast growth inhibition, confirmed; shares compounds with tim23-1 inh; S. cerevisiae tim23-1 growth, BacTiter-Glo luminescence, 24 h; inhibition, % at 20 µM; 83% of 4,400 active;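 active means inhibition above about 39% in either of two replicate wells at 20 µM, limit read from the data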;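 further: temperature-sensitive tim23-1 mutant grown at 25 °C; 0% = DMSO wells with yeast and 100% = medium wells without yeast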
* marks the source's active call; other numbers are inactive results; / = no result shown.

SMILES | SKKanGAS inh | NALP1 inh | NALP3 yeast inh | tim10-1 inh | TIM10 inh | tim23-1 inh | tim23-1 confirm
CC(=O)c1c(O)c(C)c(-c2ccccc2)n(-c2ccccc2)c1=O | 5 | 13 | 33 | 33 | 24 | 56* | 43*
COc1ccc2c(-c3ccc(OCCN4CCCCC4)cc3)c(-c3ccccc3OC)sc2c1 | / | / | / | -42 | 10 | 1 | /
COc1cccc(NC(=S)N(CCCN2CCOCC2)Cc2cn(C)c3ccccc23)c1 | -8 | 14 | 12 | 9 | 11 | 1 | /
O=C(N/N=C/c1coc2ccccc2c1=O)c1ccc(Cl)cc1 | -9 | 18 | 6 | 25 | 21 | 54* | 43*
CCOC(=O)N1CCN(S(=O)(=O)c2ccc(C(=O)N(CCCN(C)C)c3nc4ccc(Cl)cc4s3)cc2)CC1 | 6 | 8 | 14 | 19 | 20 | 13 | /
CC1=CC(C)(C)N(C(=O)c2ccc(F)cc2)c2cc3c(cc21)OCO3 | -4 | 28 | 14 | 35 | 39 | 54* | 44*
Cc1cccc(C2=NN(c3ccc(Br)cc3)[C@@H](C(=O)N3CCOC3=O)[C@@H]2C)c1 | / | / | / | 27 | 15 | 51* | 31
O=C(NCc1ccc2c(c1)OCO2)Nc1cccc(Cl)c1 | 9 | -8 | 20 | 2 | 28 | 53* | 64*
CCCCOc1ccc(N=Nc2ccc(N)nc2N)cn1 | 6 | 20 | 32 | 37 | 36 | 80* | 70*
Cc1ccc(CSc2nnc(-c3cccc(S(=O)(=O)N4CCOCC4)c3)n2C2CCCC2)cc1 | -7 | 33 | 2 | 15 | 17 | 52* | 43*
COc1ccccc1N1CCN(C(=O)CCC(=O)N2CCN(c3ccc(F)cc3)CC2)CC1 | -1 | 22 | 18 | 15 | 1 | 4 | /
COc1ccc(N2CCN(c3cc(C)c4ccc(C)cc4n3)CC2)cc1 | -9 | 8 | 16 | 21 | 5 | 11 | /
Cc1ccc(NC(=S)Nc2cccc3ccccc23)cc1 | 37 | 25 | 20 | 37 | 6 | 16 | /
O=C1OCCN1C(=O)[C@H]1[C@H](c2ccc(F)cc2)C(c2ccccc2)=NN1c1ccccc1 | / | / | / | 16 | -3 | 72* | 27
COC(=O)c1ccc(COC(=O)c2ccc(CO)cc2)o1 | -7 | 23 | 19 | 23 | -10 | 4 | /
O=C(Nc1ccc(-c2nc3ncccc3o2)cc1)c1ccc([N+](=O)[O-])o1 | 14 | 9 | -12 | 27 | 36 | 65* | 83*
CCOc1ccc2c3c(c(=O)oc2c1OCC)CCCC3 | -5 | -2 | 22 | 39 | 20 | 52* | 39*
CC(=O)c1ccc(NC(=O)c2noc(C(C)C)c2[N+](=O)[O-])cc1 | 4 | 18 | 9 | 11 | 28 | 37 | /
O=C(c1ccccc1)N1CCCC(c2ccc(Cl)cc2)=N1 | -11 | 8 | 18 | 35 | 26 | 41 | /
Cn1nc(C(=O)OCC(=O)Nc2ccccc2OC(F)F)c2ccccc2c1=O | / | / | 2 | -14 | 0 | -4 | /
CC(=O)c1cccc(NC(=S)NC(=O)c2ccccc2Cl)c1 | 0 | 35 | 12 | 10 | 13 | -2 | /
COc1ccc2nc(NC(=O)c3ccco3)sc2c1 | -1 | 7 | 34 | 29 | 28 | 52* | 37
Cc1ccc(Nc2nc(Cl)c(C=O)s2)cc1Cl | 29 | -10 | 31 | 25 | 39 | 67* | 71*
Cc1c(N2C(=O)/C(=C\c3ccccc3O)SC2=S)c(=O)n(-c2ccccc2)n1C | 8 | 24 | 14 | 24 | 32 | 67* | 63*
COc1ccccc1N1CCN(C(=O)c2cc(S(=O)(=O)N3CCOCC3)ccc2C)CC1 | / | / | -1 | -13 | 11 | -6 | /
SMILES | SKKanGAS inh | NALP1 inh | NALP3 yeast inh | tim10-1 inh | TIM10 inh | tim23-1 inh | tim23-1 confirm
Cc1cc(Br)ccc1SCC(=O)OCC(=O)NCc1ccco1 | 0 | 10 | -1 | 4 | 7 | 25 | /
O=S1(=O)CCC(N=Cc2cc(Br)ccc2O)C1 (configuration not stated) | 12 | 3 | 17 | 31 | 30 | 56* | 43*
CC(=O)c1ccc(OCCCC(=O)Nc2cc(S(=O)(=O)N3CCCCC3)ccc2C)cc1 | / | / | 22 | 11 | -7 | -4 | /
Cc1nnc(SCC(=O)N2CCCCC2)n1CC1CCCO1 (configuration not stated) | 9 | 1 | 4 | 3 | -9 | 69* | 14
CC(C)CN1C(=O)c2ccc(NC(=O)c3ccco3)cc2C1=O | -8 | 7 | 32 | 10 | 31 | 52* | 53*
CCCCn1c(=S)[nH]c2ccc(N3CCOCC3)cc2c1=O | 7 | -1 | -17 | 22 | 31 | -23 | /
